From PubChem BioAssay
Activity calls are given as the source filed them.

system: Wnt5a (protein binding on small-molecule microarray); assay: Wnt5a binders on small-molecule microarray, primary screen, biophysical, 635/667 nm fluorescence (AID 1142); details: 635 nm fluorescence, higher = more signal;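 note: fluorescence read at 667 nm with signal to noise per printed feature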

Structure (SMILES) | composite z-score
CC(C)=CCCC(C)=CCON=C1C[C@@H](O)[C@@H](O)[C@@H]2[C@@H]3C(=O)N(C[C@@H]4CCCO4)C(=O)[C@@H]3CC[C@H]12 | 0.24
O=C1OCCC=C1C(O)CCc1ccccc1 (stereo unspecified) | 0.0626
COCOc1ccc(Br)cc1C(=O)[C@@H]1O[C@H]1c1cccc(OC)c1 | -0.202
CC(C)=CCCC(C)=CCON=C1C[C@@H](O)[C@@H](O)[C@@H]2[C@@H]3C(=O)N(Cc4ccccc4)C(=O)[C@@H]3CC[C@H]12 | -0.0617
COC(=O)[C@@H]1CC[C@H](C)[C@@H](c2ccc(C)cc2)N1C(=O)c1ccc(C=NOCC[C@@H]2C=C[C@H](OC(C)=O)[C@@H](COC(C)=O)O2)cc1 | 0.133
CON=C1[C@H]2CCn3c(=O)n(-c4ccccc4)c(=O)n3[C@H]2[C@H](O)[C@@H]2O[C@H]12 | 0.0275
CO[C@@H]1C=CCC(=O)N[C@@H](C)C(=O)OC[C@@H](OC)[C@H](C)CCCC(=O)OC[C@H]1C | 0.122
O=C1C[C@@H](O)[C@@H](O)[C@@H]2[C@@H]3C(=O)N(C[C@@H]4CCCO4)C(=O)[C@@H]3CC[C@@H]12 | 0.191
CON=C[C@@H](C)[C@H](OCc1ccccc1)C(C)C | 0.103
COC(=O)CC=C[C@@H](C)[C@@H]1C=C[C@H](O)[C@@H](CO)O1 | -0.27
Cc1ccc(S(=O)(=O)n2c3ccccc3c3nnc(C(=O)c4ccccc4)nc32)cc1 | 0.19
CC(C)CON=C1C[C@@H](O)[C@@H](O)[C@@H]2[C@@H]3C(=O)N(c4ccc(F)cc4F)C(=O)[C@@H]3CC[C@H]12 | 0.0062
CC(CCN1CCc2nc(-c3ccccc3)c(-c3ccccc3)cc2C1)=NOC[C@@H](O)COCc1ccco1 | 0.133
COc1cccc([C@H]2Oc3ccc(OC)cc3C(=NOC[C@@H](O)COCc3ccco3)[C@@H]2O)c1 | -0.217
CC(CCN1CCCCc2nc(C)c(C)cc21)=NOC[C@@H](C)[C@H](OCc1ccccc1)C(C)C | -0.876
O=C(NN=C1C[C@@H](O)[C@@H](O)[C@@H]2[C@@H]3C(=O)N(C[C@@H]4CCCO4)C(=O)[C@@H]3CC[C@H]12)OCc1ccccc1 | -0.222
COC(=O)[C@H]1[C@@H](O)[C@@]2(O)c3ccccc3O[C@@]2(c2ccccc2)[C@@H]1c1ccccc1 | -0.113
CC(C)(C)N1C(=O)[C@H]2[C@H]3[C@H](O)[C@H](O)CC(=NO[C@@H]4O[C@H](CO)[C@@H](O)[C@H](O)[C@H]4O)[C@H]3CC[C@H]2C1=O | 0.0479
CC(C)CON=C1C[C@@H](O)[C@@H](O)[C@@H]2[C@@H]3C(=O)N(C[C@@H]4CCCO4)C(=O)[C@@H]3CC[C@@H]12 | 0.0867
CC=CC1=C(CO)C(=O)[C@@H]2O[C@@H]2C1=O | 0.189
C[C@@H](c1ccccc1)N1C(=O)[C@H]2[C@H]3[C@H](O)[C@H](O)CC(=NOCc4ccccc4)[C@H]3CC[C@H]2C1=O | -0.0159
C[C@H](ON=C1[C@H]2CCn3c(=O)n(-c4ccccc4)c(=O)n3[C@H]2[C@H](O)[C@@H]2O[C@H]12)c1cn([C@H](CO)Cc2ccccc2)nn1 | 0.087
C[C@H]1COC(=O)[C@@H]2CCCN2C(=O)[C@@H](C)COC(=O)[C@H](Cc2ccccc2)NC1=O | 0.0398
CCOC(=O)CCN1C(=O)[C@H]2[C@H]3[C@H](O)[C@H](O)CC(=NNC(=O)OCc4ccccc4)[C@@H]3CC[C@H]2C1=O | 0.109
CC(C)=CCCC(C)=CCON=C1C[C@@H](O)[C@@H](O)[C@@H]2[C@@H]3C(=O)N(c4cccc(Oc5ccccc5)c4)C(=O)[C@@H]3CC[C@@H]12 | -0.102

system: not listed separately; assay: cell viability in Huh7 cells, primary screen, cytotoxicity control for HCV replication inhibitor project, CellTiter-Glo luminescence, basal, 48 h (AID 1143); details: Huh7 HCV replicon, higher = more signal, called active from +8 up or from −8 down;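 note: Huh7 hepatoma cells carrying a hepatitis C replication reporter with no stimulus; test concentration not given here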

Structure (SMILES) | z-score
CCOC(=O)[C@H](Cc1ccccc1)NC(=O)CCC1CC(OC(=O)NCc2cccc3ccccc23)CC2(CCCC(COC(=O)NCCC(C)C)O2)O1 (stereo partly specified) | 0.0896 (inactive)
CC(C)CON=C1[C@H]2CCn3c(=O)n(Cc4cc5c(cc4Cl)OCO5)c(=O)n3[C@H]2[C@H](O)[C@@H]2O[C@H]12 | -2.89 (inactive)
CC(CCC(=O)OC[C@H]1O[C@H](C#Cc2ccccc2)C=C[C@@H]1Oc1ccc(C)cc1)=NO[C@H](C)c1cn([C@H](CO)Cc2ccccc2)nn1 | -0.874 (inactive)
COc1ccc(COC(=O)NN=C2C[C@@H](O)[C@@H](O)[C@@H]3[C@@H]4C(=O)N(c5ccc(F)cc5F)C(=O)[C@@H]4CC[C@H]23)cc1 | -1.64 (inactive)
C#CCCCON=C1[C@H]2CCn3c(=O)n(C)c(=O)n3[C@H]2[C@H](O)[C@@H]2O[C@H]12 | 0.119 (inactive)
CC(C)=CCCC(C)=CCON=C1C[C@@H](O)[C@@H](O)[C@@H]2[C@@H]3C(=O)N(C(C)(C)C)C(=O)[C@@H]3CC[C@@H]12 | -0.813 (inactive)
CCN1C(=O)[C@H]2[C@H]3[C@H](O)[C@H](O)CC(=O)[C@@H]3CC[C@H]2C1=O | 0.213 (inactive)
O=C1CCCC=C1C(O)CCOC(c1ccccc1)(c1ccccc1)c1ccccc1 (stereo unspecified) | -1.32 (inactive)
COC(=O)CC=C[C@@H](C)[C@@H](C=NOC[C@H]1O[C@H](c2ccccc2)C=C[C@@H]1Oc1ccc(OC)cc1)NS(=O)(=O)c1ccc(C)cc1 | -0.588 (inactive)
CC(CCN1CCCc2nc(C)c(C)cc21)=NO[C@@H](C)c1cc(-c2c(C)cc(C)cc2C)no1 | -0.636 (inactive)
CO[C@H](C1CCCCC1)[C@H](C)C=CCC(=O)OCCCc1ccccc1 | 0.419 (inactive)
CC(C)=CCCC(C)=CCON=C1C[C@@H](O)[C@@H](O)[C@@H]2[C@@H]3C(=O)N(C[C@@H]4CCCO4)C(=O)[C@@H]3CC[C@H]12 | -0.296 (inactive)
O=C1OCCC=C1C(O)CCc1ccccc1 (stereo unspecified) | 0.104 (inactive)
COCOc1ccc(Br)cc1C(=O)[C@@H]1O[C@H]1c1cccc(OC)c1 | -1.97 (inactive)
CC(C)=CCCC(C)=CCON=C1C[C@@H](O)[C@@H](O)[C@@H]2[C@@H]3C(=O)N(Cc4ccccc4)C(=O)[C@@H]3CC[C@H]12 | -3.4 (inactive)
COC(=O)[C@@H]1CC[C@H](C)[C@@H](c2ccc(C)cc2)N1C(=O)c1ccc(C=NOCC[C@@H]2C=C[C@H](OC(C)=O)[C@@H](COC(C)=O)O2)cc1 | -0.689 (inactive)
CON=C1[C@H]2CCn3c(=O)n(-c4ccccc4)c(=O)n3[C@H]2[C@H](O)[C@@H]2O[C@H]12 | 0.653 (inactive)
CO[C@@H]1C=CCC(=O)N[C@@H](C)C(=O)OC[C@@H](OC)[C@H](C)CCCC(=O)OC[C@H]1C | -0.468 (inactive)

Structure (SMILES) | z-score
O=C1C[C@@H](O)[C@@H](O)[C@@H]2[C@@H]3C(=O)N(C[C@@H]4CCCO4)C(=O)[C@@H]3CC[C@@H]12 | 0.149 (inactive)
CON=C[C@@H](C)[C@H](OCc1ccccc1)C(C)C | -1.83 (inactive)
COC(=O)CC=C[C@@H](C)[C@@H]1C=C[C@H](O)[C@@H](CO)O1 | 0.362 (inactive)
Cc1ccc(S(=O)(=O)n2c3ccccc3c3nnc(C(=O)c4ccccc4)nc32)cc1 | -0.472 (inactive)
CC(C)CON=C1C[C@@H](O)[C@@H](O)[C@@H]2[C@@H]3C(=O)N(c4ccc(F)cc4F)C(=O)[C@@H]3CC[C@H]12 | -0.86 (inactive)
CC(CCN1CCc2nc(-c3ccccc3)c(-c3ccccc3)cc2C1)=NOC[C@@H](O)COCc1ccco1 | 0.42 (inactive)
COc1cccc([C@H]2Oc3ccc(OC)cc3C(=NOC[C@@H](O)COCc3ccco3)[C@@H]2O)c1 | -0.564 (inactive)
CC(CCN1CCCCc2nc(C)c(C)cc21)=NOC[C@@H](C)[C@H](OCc1ccccc1)C(C)C | -1.07 (inactive)
O=C(NN=C1C[C@@H](O)[C@@H](O)[C@@H]2[C@@H]3C(=O)N(C[C@@H]4CCCO4)C(=O)[C@@H]3CC[C@H]12)OCc1ccccc1 | 0.348 (inactive)
COC(=O)[C@H]1[C@@H](O)[C@@]2(O)c3ccccc3O[C@@]2(c2ccccc2)[C@@H]1c1ccccc1 | -0.359 (inactive)
CC(C)(C)N1C(=O)[C@H]2[C@H]3[C@H](O)[C@H](O)CC(=NO[C@@H]4O[C@H](CO)[C@@H](O)[C@H](O)[C@H]4O)[C@H]3CC[C@H]2C1=O | -2.05 (inactive)
CC(C)CON=C1C[C@@H](O)[C@@H](O)[C@@H]2[C@@H]3C(=O)N(C[C@@H]4CCCO4)C(=O)[C@@H]3CC[C@@H]12 | 1.13 (inactive)
CC=CC1=C(CO)C(=O)[C@@H]2O[C@@H]2C1=O | -1.02 (inactive)
C[C@@H](c1ccccc1)N1C(=O)[C@H]2[C@H]3[C@H](O)[C@H](O)CC(=NOCc4ccccc4)[C@H]3CC[C@H]2C1=O | -0.416 (inactive)
C[C@H](ON=C1[C@H]2CCn3c(=O)n(-c4ccccc4)c(=O)n3[C@H]2[C@H](O)[C@@H]2O[C@H]12)c1cn([C@H](CO)Cc2ccccc2)nn1 | 1.92 (inactive)
C[C@H]1COC(=O)[C@@H]2CCCN2C(=O)[C@@H](C)COC(=O)[C@H](Cc2ccccc2)NC1=O | 0.257 (inactive)
CCOC(=O)CCN1C(=O)[C@H]2[C@H]3[C@H](O)[C@H](O)CC(=NNC(=O)OCc4ccccc4)[C@@H]3CC[C@H]2C1=O | 0.13 (inactive)
CC(C)=CCCC(C)=CCON=C1C[C@@H](O)[C@@H](O)[C@@H]2[C@@H]3C(=O)N(c4cccc(Oc5ccccc5)c4)C(=O)[C@@H]3CC[C@@H]12 | -4.07 (inactive)
